ChEMBL document CHEMBL3988442, “University of Dundee, Small-Polar-MMV Screening Library” (2021)
Hit rate of the full screen: of about 48,000 compounds, about 13,000 (27%) showed an effect of 50% or more. Some of the results follow.

system: Wolbachia pipientis; assay: Anti-Wolbachia Cell-Based Screen; format: functional; parameters: scale not given: in the data most compounds retested in dose-response had high values; conditions: 5 µM

Compound	Percent Effect
Cc1ccc(N2Cc3cnn(C)c3C(COCC3CC3)C2)nn1.O=C(O)C(F)(F)F.O=C(O)C(F)(F)F (stereo unspecified)	105.5%
CNS(=O)(=O)CCNC(=O)[C@@]12CNC[C@@H]1CN(C1CCCC1)C2	-0.715%
F[C@@H]1CN(C2CCC2)C[C@@H]1OCc1nc2ncccc2[nH]1	0.839%
Cc1nc(CN2CCC3(CCCN(Cc4cnn(C)c4)C3)C2=O)cs1.O=C(O)C(F)(F)F.O=C(O)C(F)(F)F (stereo unspecified)	12.7%
CN1CCOC(CNCc2nc(-c3ccccc3)cs2)C1 (stereo unspecified)	5.622%
CCS(=O)(=O)c1nccn1-c1cccc(F)c1	-14.2%
N#Cc1ccc(CN2C[C@@H](F)[C@@H](OCc3nc4cnccc4[nH]3)C2)cc1	-2.578%
CN(C)c1ccc(CNC2(c3ccc(F)cc3)CCOCC2)cc1F	-20.17%
O=C(C1CCCc2[nH]ncc21)N1CCCC1 (stereo unspecified)	-1.484%
CNC(=O)[C@@H]1[C@@H](c2ccccc2)CN2CCN(Cc3cc(C)no3)C[C@H]12	101.2%
O=C1CC2(CCN(Cc3ccc(-c4ccn[nH]4)s3)CC2)CN1	-9.036%
CN(C)[C@H]1CCCCN(C(=O)CCc2csc(N)n2)C1	-1.322%
CCn1cnc2c(c(Br)nn2C)c1=O	-4.609%
C[C@H](NS(C)(=O)=O)C(=O)NCc1cc(-c2ccco2)n(CC(F)(F)F)n1	97.84%
O=C(O)C(F)(F)F.O=S(=O)(C1CC1)N1C[C@H](Oc2ccccn2)[C@H]2OCCC[C@H]21	9.296%
N#Cc1cccc(NC2CC(=O)N(C3Cc4ccccc4C3)C2)n1 (stereo unspecified)	5.834%

Compound	Percent Effect
Cc1c(C(=O)N2CCC(C(O)c3ccc(Cl)cc3)CC2)cnn1C (stereo unspecified)	-1.505%
CCc1nccn1C1CCCN(C(=O)c2cn3cccnc3n2)C1 (stereo unspecified)	-0.7445%
CN(C)c1ncnc2c1CCN(c1ccccc1)CC2	9.479%
COCC(=O)N1CCCC2(CCN(Cc3cccc(C)n3)C2=O)C1.O=C(O)C(F)(F)F (stereo unspecified)	-15.33%
CC(C)NC(=O)N1CC(=O)c2sc(NC3CCCCC3)nc2C1	121.6%
O=C(NCCNc1ccc(C(F)(F)F)cn1)c1cncc(Br)c1	0.7864%
Cc1csc(N2CCCN(C(=O)c3cnns3)CC2)n1	3.916%
Cc1n[nH]cc1CNCC(O)c1ccc(F)c(F)c1.Cl (stereo unspecified)	-9.621%
CC(NC(=O)CCCc1ccc(Cl)cc1)c1n[nH]c(=O)[nH]1 (stereo unspecified)	26.11%
COCCNc1ncc(-c2cccc(F)c2)c(-c2nccn2C)n1	111.1%
COc1cccc(COCC(=O)NC(C(N)=O)c2ccccc2F)c1 (stereo unspecified)	9.878%
Cc1cc(C)n(C2CCCN(C(=O)c3cccc4c3OCO4)C2)n1 (stereo unspecified)	86.78%
CCn1cnnc1C1CCN(C(=O)CC(C)n2cccc2)CC1 (stereo unspecified)	-3.98%
Cc1nc(NCc2nnc(C)n2C)c2c(CC(C)C)csc2n1	119.2%
Cc1nc(C)c(C(=O)N(C)Cc2cnn(C)c2)s1	-4.031%
